# Screening data (PubChem)
# Tau ThT inhib: tau fibrillization inhibition (ThT binding). Potency, µM (series often up to 57.4 µM), inactives show at the highest dose activity, negative = inhibition, hits mostly inhibitors. 270,000 tested, 2.1% active. recombinant tau K18 P301L, heparin-induced fibrillization, ThT fluorescence. P10636. AID 1460; also: nearly all actives have a fitted effect of over 55% in size
# Target sequence (P10636 561-689 P618L limits assumed): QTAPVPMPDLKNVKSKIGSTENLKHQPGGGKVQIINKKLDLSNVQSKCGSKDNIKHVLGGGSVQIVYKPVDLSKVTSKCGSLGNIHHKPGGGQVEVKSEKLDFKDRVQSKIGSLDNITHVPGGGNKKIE
#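 Fibril formation assay: tau K18 P301L at 15 uM with trace Alexa 594 label, heparin inducer 20 uM, pH 7 sodium acetate buffer, 37 C for 6 hr; endpoint ThT signal.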
# Tau fibril FP: inhibitors of human tau fibril formation; 280,000 tested, 0.39% active; Potency, µM (top dose mostly 57.7 µM), for the others: at the top dose activity, negative = inhibition, most hits filed as inhibitors; P10636; K18 P301L tau heparin fibrillization, Alexa594 FP, 6 h; also: nearly all actives have a fitted effect of over 55% in size
#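 Human tau K18 […] P301L fragment, 15 uM unlabeled plus 0.24 uM Alexa 594-labeled tau (final), with compound and 20 uM heparin in 100 mM sodium acetate pH 7; 6 hr at 37 C, then Alexa 594 FP read.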
# Gal4-VP16 FLuc: Gal4-VP16 reporter inhibition counter-screen. Drosophila S2 Gal4-VP16 UAS-luciferase, luminescence, 20 h. Potency, µM (series often up to 53.6 µM), for inactives: at the top dose activity, negative = inhibition, usual class: inhibitors. 310,000 tested, 3.5% active. AID 2546;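 also: Gal4-VP16 expression switched on by copper sulfate through the metallothionein promoter; nearly all actives have a fitted effect of over 50% in size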
# RORgamma inh: ROR gamma (mouse) transcription inhibition. P51450. Drosophila S2 Gal4-RORgamma UAS-luciferase reporter, 20 h. Potency, µM (series often up to 53.6 µM), inactives show top-dose activity change, negative = inhibition, actives largely listed as inhibitors. 310,000 tested, 5.4% active; also: nearly all actives have a fitted effect of over 60% in size
# Target sequence (P51450 whole entry, looked up, the tested form may be a part): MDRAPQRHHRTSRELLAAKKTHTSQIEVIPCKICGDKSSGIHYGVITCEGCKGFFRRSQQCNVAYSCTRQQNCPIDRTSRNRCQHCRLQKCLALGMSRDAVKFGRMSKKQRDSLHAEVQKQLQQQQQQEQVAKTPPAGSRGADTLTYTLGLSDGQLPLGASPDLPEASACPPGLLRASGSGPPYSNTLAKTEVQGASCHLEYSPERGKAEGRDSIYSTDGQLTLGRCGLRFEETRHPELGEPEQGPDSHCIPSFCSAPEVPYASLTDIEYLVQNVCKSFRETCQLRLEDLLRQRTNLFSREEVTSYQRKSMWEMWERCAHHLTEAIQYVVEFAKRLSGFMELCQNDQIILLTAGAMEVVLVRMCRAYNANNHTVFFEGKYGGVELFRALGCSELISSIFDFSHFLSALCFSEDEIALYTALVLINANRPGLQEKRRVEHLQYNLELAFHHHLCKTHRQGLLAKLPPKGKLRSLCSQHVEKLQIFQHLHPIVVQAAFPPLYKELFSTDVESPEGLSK
#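 A Gal4/UAS one-hybrid system in insect cells: metallothionein-promoter Gal4–ROR gamma fusion plus Photinus luciferase reporter. Copper sulfate 700 uM final, 20 hr ambient incubation, luminescent detection after 10 min with reagent.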
# Tau fluor cs: counter-screen for tau fibril formation inhibitors | tau K18 P301L (four-repeat tau fragment) Alexa594 fluorescence, heparin fibrillization | Potency, µM (titrated, usually from 57.7 µM), without a hit: at the top dose activity change, negative = decrease | 280,000 tested, 0.93% active; also: nearly all actives have a fitted effect of over 55% in size
#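 Human K18 P301L tau (15 uM unlabeled plus 0.24 uM Alexa 594-labeled, final) in 100 mM sodium acetate pH 7 was mixed with compound and 20 uM heparin and incubated 6 hr at 37 C.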
# Starred values were filed as active, the others as inactive; ? = inconclusive; . = no result given; [ ] = remark or other dose. In the library only some 7.3% were active in any assay of this set; here they are far more common. Calls follow the shape of the dose curve; as a rule, active = well fitted curve in the direction sought with a large enough effect; inconclusive = small, poorly fitted or top-dose-only effect, or another doubt; inactive = no such curve, though single readings can be large; an effect the other way counts as inactive or inconclusive. % is scaled to controls: 0 for no effect and ±100 for the full control effect; potency is read from the fitted curve at half-maximal effect.
SMILES,Tau ThT inhib,Tau fibril FP,Gal4-VP16 FLuc,RORgamma inh,Tau fluor cs
CCOC(=O)c1[nH]c2c(c1Cc1ccccc1)C(=O)CC(c1ccccc1)C2 (centres undefined),-6%,-12%,.,.,-28%
CNC(=O)NC(=O)CSc1nc2cc(C(=O)OC)ccc2c(=O)n1-c1ccccc1,-4%,6%,22µM*,-44%,-2%
COc1ccc(-c2cc(C(F)(F)F)nc(SCC(=O)NCCc3ccccc3)n2)cc1OC,-1%,0%,.,.,-8%
COc1ccccc1NC(=S)NCc1ccc(F)cc1,.,.,?,32µM*,.
Cc1nnc(NC(=O)C2CC(=O)N(C(C)c3ccccc3)C2)s1 (centres undefined),.,.,19%,-8%,.
O=c1c(C/C=C/c2ccccc2)c(O)ccn1CCc1c[nH]c2ccccc12,-16%,-5%,-1%,31%,18µM*[quencher]
Cc1ccc(Nc2nc(Nc3ccc(C)cc3)nc(SC3=NCCS3)n2)cc1,?,?,5.6µM*,2.5µM*,?
CCOc1cc(/C=C2\N=C(SCC)SC2=O)cc([N+](=O)[O-])c1OC(C)=O,4µM*,-10%,-17%,10%,?
CC1CCN(C(=O)C2COc3ccccc3C2)CC1 (centres undefined),13%,4%,.,.,12%
CCc1ccc(NCc2cc3cc4c(cc3n(CC(=O)Nc3ccc(F)cc3)c2=O)OCCO4)cc1,3%,13%,.,.,?
COc1ccc(C2=Nn3c(nnc3-c3cc(OC)ccc3OC)SC2)c(OC)c1,.,.,-5%,23%,.
CC(=C/C(=O)O)/C=C/c1ccco1,14µM*,?,?,?,-20%
CCN1C(=O)[C@H]2[C@H]3[C@H](O)[C@H](O)C/C(=N/OCc4ccccc4)[C@H]3CC[C@@H]2C1=O,2%[11.5 µM],2%[11.6 µM],-9%[10 µM],-5%[10 µM],-1%[11.6 µM]
CCOc1ccc(/C=N/NC(=O)c2nnn(-c3nonc3N)c2-c2ccc(OCC)cc2)cc1,9%,?,?,?,-3%
COc1ccc(NC(=O)c2nc3nc(C)cc(C(F)F)n3n2)c(C)c1,-11%,-6%,.,.,-8%
Cc1ccc(OCc2cc(C(=O)N3CCN(C)C[C@@H]3c3ccccc3)no2)cc1C,.,.,-5%,-42%,.
CCOc1ccccc1NC(=S)Nc1ccc(S(N)(=O)=O)cc1,-6%,-8%,-26%,11µM*,-6%
COc1cc(OC)cc(-c2nnc(NC(=O)c3ccc4c(c3)OCCO4)o2)c1,.,.,0.63µM*,0.32µM*,.
Cc1ccc2[nH]c(=O)c(C(c3nnnn3CC3CCCO3)N3CCc4ccccc4C3)cc2c1 (centres undefined),32µM*,?,0%,-12%,-24%
NC(=O)c1ccc(N2CCN(c3ccccc3F)CC2)c([N+](=O)[O-])c1,16µM*,?,-18%,?,-29%
Oc1c(CN2CCCCC2)cc(COCc2ccccc2)c2cccnc12,6%,9%,0.0089µM*,0.32µM*,5%
COCCn1c(=O)c(-c2cccs2)nc2cnc(Nc3ccccc3)nc21,.,.,0%,13%,.
C/C(=N\NC(=O)CSc1nc2ccccc2o1)c1ccc(O)cc1,?,-5%,3%,11µM*,-14%
Cc1onc(-c2ccccc2Cl)c1C(=O)Nc1nnc(Cc2ccc(Cl)cc2)s1,-7%,2%,?,11µM*,-20%
Oc1ccc(Br)cc1/C=N/N1CCN(Cc2ccccc2)CC1,-12%,4%,-4%,39%,-22%
SMILES,Tau ThT inhib,Tau fibril FP,Gal4-VP16 FLuc,RORgamma inh,Tau fluor cs
O=C(Cn1nc(C(F)F)cc1C(F)F)NNC(=S)Nc1ccc(Cl)cc1,0%,-13%,-3%,-39%,-12%
Cc1ccc(S(=O)(=O)N2CCCCC2)c2nsnc12,.,.,-2%,12%,.
Cc1ccc(/C=N/N=C2/NC(=O)C(CC(=O)Nc3ccc(Cl)cc3)S2)o1 (centres undefined),-5%,-15%,?,11µM*,-11%
COc1ccc2c(c1)CC/C(=C/c1ccccn1)C2=O,.,.,-7%,-42%,.
CCC(=O)OCCNc1cc(Sc2nc3ccccc3[nH]2)c2nonc2c1[N+](=O)[O-],8.9µM*,?,4.5µM*,3.2µM*,?
O=C(Nc1ccc(Oc2c(F)c(F)c(F)c(F)c2F)cc1)OC1CCN2Cc3ccccc3N=C12 (centres undefined),?,-13%,?,0.71µM*,12%
COc1ccc(CNC(=O)CCS(=O)(=O)c2cc3c(cc2Cl)NC(=O)CO3)cc1,.,.,-3%,-24%,.
COC(=O)c1cc(=O)n(Cc2ccc3c(c2)OCO3)c(=Nc2ccc(F)c(Cl)c2)s1,-23%,-3%,-3%,-16%,-17%
CCCn1c(SC(C(=O)Nc2cc(C)ccc2OC)c2ccccc2)nc2ccccc2c1=O (centres undefined),0%,-10%,?,20µM*,-12%
CCOc1ccccc1Nc1nc(-c2sc(C)nc2C)cs1,?,5%,?,8.9µM*,?
Cc1nc(N=Nc2cc(S(=O)(=O)O)c3cc([N+](=O)[O-])cc(S(=O)(=O)O)c3c2)c(COP(=O)(O)O)c(C=O)c1O,8.9µM*,20µM*,4%,-19%,14µM*[quencher]
CC(=S)/C=C1\Sc2ccccc2N1C,14µM*,-11%,10µM*,5µM*,25%
COc1ccc(Oc2ncc3ncc(=O)n(Cc4ccc(F)cc4)c3n2)cc1,.,.,-14%,-8%,.
CCOC(=O)c1cc(S(=O)(=O)N2CCN(c3cccc(C)c3C)CC2)[nH]n1,-5%,-5%,.,.,-11%
Cn1c(=O)oc2cc(S(=O)(=O)NCc3ccc(F)cc3)ccc21,.,.,3%,14%,.
CCCCc1nc2c(c3c1C[C@H](C)OC3)CN(C(=O)NCCCC(=O)OCC)CC2,-11%[11.5 µM],-5%[11.6 µM],.,.,-12%[11.6 µM]
Cc1cc(NC(=O)CSc2cc(Cl)ccc2Cl)n(-c2ccccc2)n1,5%,4%,-5%,20%,5%
COc1ccc(N2CC(C(=O)N/N=C/c3cc([N+](=O)[O-])ccc3O)CC2=O)cc1 (centres undefined),?,-2%,18µM*,5.6µM*,-19%
COc1ccc(C(=O)Nc2nnc(Cc3ccc(OC)c(OC)c3)s2)cc1,.,.,-8%,6%,.
Cc1cc(C)nc(-n2nc(C)cc2NC(=O)CN2CCCC2)n1,-2%,3%,-13%,11µM*,2%
CCC(Oc1ccc(Br)cc1Cl)C(=O)Nc1nnc(C2CC2)s1 (centres undefined),.,.,?,13µM*,.
COc1ccc(NC(=S)NCc2ccco2)c(OC)c1,-13%,0%,4%,10µM*,-9%
CC(=O)C(Sc1nc(N2CCOCC2)nc(N2CCOCC2)n1)C(=O)Nc1ccccc1 (centres undefined),-7%,4%,?,0.89µM*,-4%
COc1ccc(NC(=S)N(CCCN2CCCC(C)C2)Cc2cccs2)cc1 (centres undefined),-11%,-11%,-7%,11µM*,-12%
Fc1ccc(NC(=S)Nc2ccc(Cl)cc2)cc1,3%,-6%,-4%,?,-29%
S=C(Nc1ccc(Cl)cc1)N(CCCN1CCOCC1)Cc1cccs1,2%,-2%,10%,13µM*,-11%
COC(=O)c1ccc(NC(=O)Nc2ccc(OC)c(OC)c2)cc1,?,16%,-12%,6%,?
